# About 410 targets per protein were measured; listed, in parts, are those with the strongest signals and a random draw of the rest.
# How the values were obtained:
# Assay in all cases: glycan array binding signal (z-score within array); higher = stronger binding
# Settings in all cases: glycan notation: IUPAC condensed, linker removed
# Fuc(a1-2)Gal(b1-3)GlcNAc = target: Fuc(a1-2)Gal(b1-3)GlcNAc
# Summary of the method: (§1)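 Glycan array data were curated from 3228 arrays in the Consortium for Functional Glycomics database and kept only where the protein sequence was available. Glycan names were converted to IUPAC-condensed notation, and columns mapping to the same glycan were averaged. The binding signal is a within-array Z-score, averaged across arrays of the same protein sequence at different concentrations or buffers and across linkers. Negative Z-scores can be read as non-binding.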
# [1] = target: Fuc(a1-2)Gal(b1-3)GlcNAc(b1-3)[Gal(b1-4)GlcNAc(b1-6)]Gal(b1-4)Glc
# Summary of the method: as §1
# [2] = target: Fuc(a1-2)Gal(b1-3)[Fuc(a1-4)]GlcNAc
# Summary of the method: as §1
# [3] = target: Fuc(a1-2)Gal(b1-3)[Fuc(a1-4)]GlcNAc(b1-2)Man(a1-3)[Fuc(a1-2)Gal(b1-3)[Fuc(a1-4)]GlcNAc(b1-2)Man(a1-6)]Man(b1-4)GlcNAc(b1-4)[Fuc(a1-6)]GlcNAc(b1-4)[Fuc(a1-6)]GlcNAc
# Summary of the method: as §1
# [4] = target: Fuc(a1-2)Gal(b1-3)[Fuc(a1-4)]GlcNAc(b1-3)[Fuc(a1-3)[Gal(b1-4)]GlcNAc(b1-6)]Gal(b1-4)Glc
# Summary of the method: as §1
# [5] = target: Fuc(a1-2)Gal(b1-4)GlcNAc(b1-2)Man
# Summary of the method: as §1
# [6] = target: Fuc(a1-2)Gal(b1-4)GlcNAc(b1-3)Gal(b1-4)GlcNAc(b1-2)Man(a1-3)[Fuc(a1-2)Gal(b1-4)GlcNAc(b1-3)Gal(b1-4)GlcNAc(b1-2)Man(a1-6)]Man(b1-4)GlcNAc(b1-4)GlcNAc
# Summary of the method: as §1
# [7] = target: Fuc(a1-2)[Gal(a1-3)]Gal(b1-4)GlcNAc(b1-3)GalNAc
# Summary of the method: as §1
# [8] = target: Fuc(a1-2)[GalNAc(a1-3)]Gal
# Summary of the method: as §1
# [9] = target: Fuc(a1-2)[GalNAc(a1-3)]Gal(b1-3)GalNAc(a1-3)[Fuc(a1-2)]Gal(b1-4)GlcNAc
# Summary of the method: as §1
# [10] = target: Fuc(a1-2)[GalNAc(a1-3)]Gal(b1-3)GlcNAc
# Summary of the method: as §1
# [11] = target: Fuc(a1-2)[GalNAc(a1-3)]Gal(b1-3)GlcNAc(b1-3)GalNAc
# Summary of the method: as §1
# [12] = target: Fuc(a1-2)[GalNAc(a1-3)]Gal(b1-4)[Fuc(a1-3)]GlcNAc(b1-3)GalNAc
# Summary of the method: as §1
# [13] = target: Fuc(a1-3)[Gal3S(b1-4)]GlcNAc
# Summary of the method: as §1
# [14] = target: Gal(a1-4)Gal(b1-3)GlcNAc(b1-2)Man(a1-3)[Gal(a1-4)Gal(b1-3)GlcNAc(b1-2)Man(a1-6)]Man(b1-4)GlcNAc(b1-4)GlcNAc
# Summary of the method: as §1
# [15] = target: Gal(b1-3)GlcNAc(b1-3)Gal(b1-4)GlcNAc(b1-2)Man(a1-3)[Gal(b1-3)GlcNAc(b1-3)Gal(b1-4)GlcNAc(b1-2)Man(a1-6)]Man(b1-4)GlcNAc(b1-4)GlcNAc
# Summary of the method: as §1
# [16] = target: Gal(b1-3)[Fuc(a1-4)]GlcNAc(b1-6)GalNAc
# Summary of the method: as §1
# [17] = target: Gal(b1-4)GalNAc(a1-3)[Fuc(a1-2)]Gal(b1-4)GlcNAc
# Summary of the method: as §1
# [18] = target: Gal(b1-4)GlcNAc(b1-2)[Gal(b1-4)GlcNAc(b1-6)]Man(a1-6)[Gal(b1-4)GlcNAc(b1-2)Man(a1-3)]Man(b1-4)GlcNAc(b1-4)[Fuc(a1-6)]GlcNAc
# Summary of the method: as §1
# [19] = target: Gal(b1-4)GlcNAc(b1-3)Gal(b1-4)GlcNAc(b1-2)Man(a1-3)[Gal(b1-4)GlcNAc(b1-3)Gal(b1-4)GlcNAc(b1-2)Man(a1-6)]Man(b1-4)GlcNAc(b1-4)[Fuc(a1-6)]GlcNAc
# Summary of the method: as §1
# [20] = target: Gal(b1-4)GlcNAc(b1-3)Gal(b1-4)GlcNAc(b1-3)Gal(b1-4)GlcNAc(b1-2)Man(a1-3)[Gal(b1-4)GlcNAc(b1-3)Gal(b1-4)GlcNAc(b1-3)Gal(b1-4)GlcNAc(b1-2)Man(a1-6)]Man(b1-4)GlcNAc(b1-4)[Fuc(a1-6)]GlcNAc
# Summary of the method: as §1
# [21] = target: Gal(b1-4)GlcNAc(b1-3)Gal(b1-4)GlcNAc(b1-3)Gal(b1-4)GlcNAc(b1-3)Gal(b1-4)GlcNAc(b1-2)Man(a1-3)[Gal(b1-4)GlcNAc(b1-3)Gal(b1-4)GlcNAc(b1-3)Gal(b1-4)GlcNAc(b1-3)Gal(b1-4)GlcNAc(b1-2)Man(a1-6)]Man(b1-4)GlcNAc(b1-4)[Fuc(a1-6)]GlcNAc
# Summary of the method: as §1
# [22] = target: Gal(b1-4)GlcNAc(b1-3)Gal(b1-4)GlcNAc(b1-3)Gal(b1-4)GlcNAc(b1-3)Gal(b1-4)GlcNAc(b1-3)Gal(b1-4)GlcNAc(b1-2)Man(a1-3)[Gal(b1-4)GlcNAc(b1-3)Gal(b1-4)GlcNAc(b1-3)Gal(b1-4)GlcNAc(b1-3)Gal(b1-4)GlcNAc(b1-3)Gal(b1-4)GlcNAc(b1-2)Man(a1-6)]Man(b1-4)GlcNAc(b1-4)GlcNAc
# Summary of the method: as §1
binder,measurement,setting,value
SJCP1084 (Schistosoma japonicum) (protein) MRIINLVIISTALLLINLLQTKSQANGEDTKNGTPDDPGLTKSTELKVEVQALLKDKKTNMRVKWNENLLDNTKPEYHNLRDEACELLLQIVRSVVPLSQDDGECKDVTFTKYVVGTKDGAVNVKLTITFKDSVAINQKPMDLKLKLENDFKNLQSESTLKATKPTFTVKVEKRLIPISKPQTTPPTTAKNDASKENVGDIGGEDSTVPTAAPATAASANEEKDEGDKDNKDSQHPNVLTSNVNDRNLIIALVALMILAIGVALTAAVKQR,glycan array binding signal (z-score),Fuc(a1-2)Gal(b1-3)GlcNAc,0.181
same,glycan array binding signal (z-score),[1],-0.827
same,glycan array binding signal (z-score),[2],0.425
same,glycan array binding signal (z-score),[3],-0.159
same,glycan array binding signal (z-score),[4],-0.831
same,glycan array binding signal (z-score),[5],1.24
same,glycan array binding signal (z-score),[6],4.99
same,glycan array binding signal (z-score),[7],-0.455
same,glycan array binding signal (z-score),[8],0.405
same,glycan array binding signal (z-score),[9],-0.717
same,glycan array binding signal (z-score),[10],0.643
same,glycan array binding signal (z-score),[11],2.68
same,glycan array binding signal (z-score),[12],-0.545
same,glycan array binding signal (z-score),[13],-1.01
same,glycan array binding signal (z-score),[14],3.06
same,glycan array binding signal (z-score),[15],0.617
same,glycan array binding signal (z-score),[16],-0.381
same,glycan array binding signal (z-score),[17],-0.495
same,glycan array binding signal (z-score),[18],2.77
same,glycan array binding signal (z-score),[19],4.14
same,glycan array binding signal (z-score),[20],3.35
same,glycan array binding signal (z-score),[21],3.73
same,glycan array binding signal (z-score),[22],4.37
